Molecules are shown by their SMILES. Compounds without any hit were thinned out: in the full panel of roughly 83,000, 20% have a hit.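 Assay: single dose, 48 h. Readout: percent growth (0 = no net growth; negative = cell death). Active: <10.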 Activity calls are given as the source filed them.

This is an account of results in PubChem BioAssay (NCI).

This assay has as its system MDA-MB-435 melanoma. As to the kind of experiment: NCI-60 one-dose screen, 48 h (100 = growth as untreated, 0 = no growth, -100 = all killed). The settings on record: 10 µM unless noted. Here is the method: Growth inhibition of the MDA-MB-435 human Melanoma tumor cell line is measured as a screen for anti-cancer activity. Cells are grown in 96 well plates and exposed to the test compound for 48 hours. Compounds are tested at a single concentration, which is 10^-5 M for most compounds. The reported endpoint is percent growth (GI% or GIPRCNT), where numbers from 0 - 100% represent growth inhibition, and numbers from -100% - 0 represent cell death. For example, a value of 40 represents 60% growth inhibition. A value of 0 means no net growth occurred over the course of the experiment. A value of -40 indicates 40% of cells at the beginning of the experiment died by the end of the experiment. A value of -100 means all cells are dead at the end of the experiment.
NCI-60 Human Tumor Cell Lines Screen was performed using the standard one-dose NCI protocol, which is described in more detail at https://dtp.cancer.gov/discovery_development/nci-60/default.htm.
Compounds with GIPRCNT values below 10 were considered active. Activity score was based on GIPRCNT using the following formula: […]
Score is 0 for GIPRCNT values of 100 or above, 50 for GIPRCNT values of 0, and 100 for GIPRCNT values of -100.
As for `COc1cc(/C=N/n2cnc3oc(-c4ccccc4)cc3c2=N)cc(CN2CCN(C)CC2)c1O`, the growth is 98.6% (inactive).
To `O=C(NNc1nc2cc(F)cc(F)c2n2cccc12)c1ccncn1` belongs 26.3% (inactive); to `C=C(C)C(=O)O[C@H]1C[C@@]2(C)OC(=CC2=O)[C@H](C)[C@H](O)[C@H]2OC(=O)C(=C)[C@@H]21`, 76.3% (inactive).
With `O=C(Cn1cc(CN2C(=O)c3ccc([N+](=O)[O-])cc3C2=O)nn1)Nc1ccccc1Br`, the growth is 109% (inactive).
Next, `COc1cc([C@H]2OC[C@H]3[C@@H]2CO[C@@H]3c2ccc(O)c(OC)c2)ccc1O`: 107% (inactive).
To `C=C(C)[C@@H]1CC[C@]2(C)[C@H](CC=C3[C@@H]4CC(C)(C)CC[C@]4(C(=O)NCC#CCN4CCN(C)CC4)CC[C@]32C)[C@@]1(C)CCC#N` belongs 24.2% (inactive); to `COc1ccc(-c2nc(SCCC(C)C)nc(N/N=C\c3ccc(O)cc3)c2C#N)cc1`, 49.5% (inactive); to `O=C(COc1ccc(C2SCC(=O)N2c2ccc(F)cc2)cc1)c1ccccc1` (stereo not given), 103% (inactive).
To `C=C1C(=O)O[C@@H]2C[C@@H](C)[C@H](OC)CC(=O)[C@](C)(OC(C)=O)C[C@H](OC(=O)/C(C)=C\C)[C@@H]12` belongs 82.8% (inactive); to `COc1ccc(C(=O)c2c(N)c(C#N)cn2-c2cccc(OC)c2)cc1`, -37.3% (active).
With `IP(CCCSc1n(Cc2ccc3ccccc3c2)c(-c2ccccc2)c(-c2ccccc2)[n+]1Cc1ccc2ccccc2c1)(c1ccccc1)(c1ccccc1)c1ccccc1`, the growth is 14.9% (inactive).
As for `C/C(=C(/c1ccc(O)cc1)c1ccc(OCCN(C)C)cc1)c1ccc(Cl)cc1`, the growth is 28.1% (inactive).
Next, `O=C1CSC(=O)N1Cc1cc2ccccc2nc1Cl`: 99.3% (inactive); `CCc1ccc(NC(=O)N[C@@H](Cc2cccc(F)c2)C(=O)N[C@@H]2C(=O)N3CCC[C@H]3C(=O)N3CCCC[C@H]3C(=O)N[C@@H](CO)C(=O)N3C[C@H](C)C[C@H]3C(=O)O[C@H]2C)c(F)c1`: 20.3% (inactive); `N/C(=N\OC(=O)CSc1nc2ccccc2s1)c1ccc2ccccc2c1`: 104% (inactive).
Next, `O=C1C[C@@H](c2ccccc2)Oc2c(Cc3ccccc3O)c(O)c(Cc3cc(Cc4cc(Cc5ccccc5O)ccc4O)ccc3O)c(O)c21`: 93.8% (inactive); `COc1ccc([C@H]2[C@H](O)C(=O)N2c2cc(OC)c(OC)c(OC)c2)cc1`: -12.9% (active).
With `COc1ccc(CCN2C(=O)/C(=C/c3nc(CO)cs3)SC2=S)cc1`, the growth was 96% (inactive).
With `Nc1nc(-c2cccc([N+](=O)[O-])c2)c(N=Nc2ccccc2[N+](=O)[O-])s1`, the growth was 67.7% (inactive).
Next, `Cc1cc(-c2ccc3nc(N)sc3c2)nc2ccc3[nH]ncc3c12`: -44.2% (active); `O=C(CCCCCCN1CC(=O)N2[C@@H](c3cccc(Cl)c3)c3[nH]c4ccccc4c3C[C@H]2C1=O)NO`: 31.2% (inactive); `Oc1ccc(CSc2nnc(-c3ccccc3)o2)c2cccnc12`: 21.8% (inactive).
For `C[C@@H]1C[C@H]2C(=O)OCC(NC(=O)[C@H](Cc3cc(F)cc(F)c3)NC(=O)Nc3ccc(Cl)cc3F)C(=O)N3CCC[C@H]3C(=O)N3CCCC[C@H]3C(=O)N[C@@H](C)C(=O)N2C1` (stereo not given in full), the growth is 19.9% (inactive).
Regarding `C#C[C@]1(O)CC[C@H]2[C@@H]3CC=C4c5sc(Nc6cccc(Cl)n6)nc5CC[C@]4(C)[C@H]3CC[C@@]21C`, the growth is -65.8% (active).
To `COc1cc(-c2noc(C[C@@H](NC(=O)OCc3ccccc3)C(C)C)n2)cc(OC)c1OC` belongs 106% (inactive); to `CC1(C)CC[C@]2(C(=O)O)CC[C@]3(C)C(=CCC4[C@@]5(C)C[C@@H](O)[C@@H]6OC(c7cccc([N+](=O)[O-])c7)OC[C@@]6(C)C5CC[C@]43C)C2C1` (stereo not given in full), 85.5% (inactive).
Next, `COc1cc(OC)c(S(N)(=O)=O)cc1C(=O)/C=C/c1ccccc1`: 9.57% (active); `Oc1ccc(CSc2nnc(-c3ccc(Oc4ccccc4)cc3)o2)c2cccnc12`: 29.9% (inactive).
Take `CCOC(=O)c1c(Nc2ccccc2)nn2c(-c3ccc(Br)cc3)ccnc12`: the growth is 80.3% (inactive).
For the molecule `CCN1C(=O)N(CC)C2SC(N/N=C/c3ccc(OC)cc3)=NC21` (stereo not given), the growth was 0.665% (active).
Next, `O=C1[C@@H]2Cc3c([nH]c4ccccc34)[C@H](c3c(Cl)cccc3Cl)N2C(=O)CN1C1CCN(Cc2ccccc2)CC1`: -61.8% (active).
`Cc1cc(O)c2c(c1)C(=O)C(c1c(C)cc3c(c1O)C(=O)C=CC3=O)=CC2=O`: the growth was 96.5% (inactive).
To `CCOC(=O)c1c(Nc2ccccc2)nn2c(-c3ccc(OC)c(OC)c3)ccnc12` belongs 69.6% (inactive).
Next, `O=c1oc2ccc(-c3ccc(F)cc3F)cc2c(=O)n1-c1ccc(F)c(F)c1`: 3.43% (active); `CNC(=O)c1cc(Oc2ccc3nc(NC(=O)c4ccc(CN5CCN(C)CC5)c(C(F)(F)F)c4)sc3c2)ccn1`: 53.9% (inactive).
Next, `C=CCn1c(SCC(=O)Nc2ccc(OC)cc2)nnc1-c1ccc(Cl)cc1`: 90.1% (inactive); `Cc1ccc(Nc2ncnc3c2c(C)nn3-c2ccc([N+](=O)[O-])cc2)cc1`: 95.7% (inactive).
Regarding `CC(C)=CCc1c2c(c(O)c3c1O[C@]14C(=C[C@@H]5C[C@H]1C(C)(C)O[C@@]4(C/C=C(/C)C(=O)O)C5=O)C3=O)CC(O)C(C)(C)O2` (stereo not given in full), the growth is -16% (active).
`O=C(NNc1nc2cc(F)c(F)cc2n2cccc12)c1ncccn1`: the growth was 26.1% (inactive).
To `NS(=O)(=O)c1ccc(Nc2nc(N/N=C/c3ccc(C(F)(F)F)cc3)nc(Nc3ccccc3)n2)cc1` belongs 19.9% (inactive).
